Measured values: ChEMBL document CHEMBL3988442, “University of Dundee, Small-Polar-MMV Screening Library” (2021)
Among all 48,000 compounds or so, about 13,000 (27%) showed an effect of 50% or more. The list shows a part of the results.

test system: Wolbachia pipientis; assay: Anti-Wolbachia Cell-Based Screen; type: functional; parameters: scale not given: in the data most compounds retested in dose-response had high values; settings: 5 µM

In order of rising “Percent Effect” value:
1. Cc1ccc(S(=O)(=O)Nc2c(C)nn(C)c2C)cc1C  -30.32%
2. CCN(C)S(=O)(=O)NCC(O)c1cc2ccccc2s1 (stereo not given)  -28.91%
3. Cc1nc(CN2CCOCC23CCN(c2ccc(C#N)cc2)CC3)cs1.O=C(O)C(F)(F)F  -24.99%
4. C=Cc1ccc(C(=O)N2CCCC(Nc3ccc(F)c(F)c3)C2)cc1 (stereo not given)  -24.37%
5. FC(F)(F)CCc1ccnc(N2CCN(CCc3ccncc3)CC2)n1  -22.6%
6. CC(Cc1cccc(F)c1)C(=O)NS(=O)(=O)c1cnn(C)c1 (stereo not given)  -18.57%
7. CCS(=O)(=O)NCCNC(=O)N(Cc1ccc(C)o1)C(C)C  -16.03%
8. Cc1cc(=O)[nH]c(SC(C)C(=O)N2CCCN(C3CCCC3)CC2)n1 (stereo not given)  -14.72%
9. O=C(c1ccc[nH]1)N1CC2(CCN(c3nccs3)C2)C1  -14.28%
10. N#Cc1ccc(OC2CCN(C(=O)COCC3CCCO3)CC2)cc1 (stereo not given)  -13.18%
11. Cc1ccc(S(=O)(=O)N2C[C@H]3C[C@H](NC(=O)c4ccnn4C)[C@H]3C2)cc1  -12.92%
12. COC1CCN(C(=O)Cc2csc(-c3ncccn3)n2)CC1  -12.9%
13. Cn1cnnc1S(=O)(=O)C1CCN(C(=O)c2cccs2)CC1  -12.26%
14. Cc1nc(CN2C[C@@H]3CN(C(=O)c4ccco4)C[C@@H]3C2=O)cs1.O=C(O)C(F)(F)F  -11.8%
15. O=C(Nc1cccc(F)c1)NC1CCN(Cc2ccncc2)CC1  -11.06%
16. Cc1ccc(CN2C[C@@H](N(C)C)[C@H]3OCCC[C@H]32)o1.O=C(O)C(F)(F)F.O=C(O)C(F)(F)F  -10.94%
17. COC(=O)[C@@H]1Cc2ncn(C)c2CN1S(=O)(=O)c1ccc(C)cc1  -10.72%
18. Cc1cc(C(=O)N[C@H](C)c2onc(-c3cccnc3)c2C(=O)O)c(C)o1.Cl  -10.14%
19. CN(C)C(=O)C(C)(C)c1ccc2c(c1)OCCO2  -10.01%
20. Cc1nc(CN2C(=O)CC[C@@H]3[C@H]2CCN3C(=O)c2ccc[nH]2)cs1  -9.626%
21. CCn1cnnc1C1CCN(C(=O)c2cnc(C3CC3)s2)CC1  -9.527%
22. O=C(c1cccnc1-c1ccc2c(c1)OCCO2)N1CCCC1  -9.168%
23. Cc1nc(CN2CCOC3(CCCN(c4nccs4)C3)C2)cs1 (stereo not given)  -8.721%
24. Cc1cc(C(=O)N2CCc3c(nc(-c4ccncc4)[nH]c3=O)C2)no1  -7.817%
25. Cc1ccc(S(=O)(=O)N2C[C@@H]3C[C@@H](NC(=O)C(C)(C)C)[C@@H]3C2)cc1  -7.611%
26. CCOCC1CN(C(=O)c2ccsc2)Cc2nn(C)cc21 (stereo not given)  -7.597%
27. Cn1cnnc1C1CCCN(C(=O)c2ccc3c(c2)OCCO3)C1 (stereo not given)  -7.071%
28. CCn1nc(C)c(S(=O)(=O)Nc2ccccc2C(=O)OC)c1C  -6.756%
29. Cc1ccc(C(=O)NS(=O)(=O)c2cccc3cnccc23)c(=O)[nH]1  -6.684%
30. CC1CN(C(=O)c2ccnc(-n3cncn3)c2)c2ccccc2S1 (stereo not given)  -6.511%
31. c1cn2c(n1)CNCC(COCC1CC1)C2 (stereo not given)  -6.113%
32. O=C1CCC2(CCCN(c3ncc(F)cn3)CC2)N1Cc1ccccc1 (stereo not given)  -5.866%
33. Cn1cc(CCCNC(=O)NC2CCN(CC(F)(F)F)C2=O)cn1 (stereo not given)  -5.145%
34. CC(C)CNC(=O)c1ccc2nnc(C3CCN(S(C)(=O)=O)C3)n2c1 (stereo not given)  -4.952%
35. Cl.Cn1nc(C2CCN(C(=O)Cc3cccc(F)c3)CC2)c2cccnc21  -4.432%
36. N#Cc1cccnc1N1CCN(C(=O)c2cccs2)CC1  -4.28%
37. CN(C)C(=O)c1cccnc1-c1ccc2c(c1)OCCO2  -4.201%
38. Cc1cccc2nc(CN3CCC(Cn4ccnn4)CC3)cc(=O)n12  -3.748%
39. COc1ccccc1OCCCc1cccc(C#N)n1  -3.599%
40. CC(=O)N1CC2(CCN(C(=O)c3ccc4c(c3)OCCO4)CC2)C1  -3.523%
41. CN(CC(F)(F)F)C(=O)c1ccc(F)c(NS(C)(=O)=O)c1  -3.424%
42. CN1CCN(C(=O)Cc2ccsc2)Cc2cccnc21.O=C(O)C(F)(F)F  -3.335%
43. O=C(O)C(F)(F)F.O=C(O)C(F)(F)F.c1coc(CN2CCCC3(COCCN(Cc4c[nH]nn4)C3)C2)c1 (stereo not given)  -3.131%
44. Cc1ncc(CNC(=O)c2oc3ccccc3c2CN(C)C)s1  -2.973%
45. Cc1nc(C2CCCN(C(=O)c3ccc(Cn4cccn4)o3)C2)no1 (stereo not given)  -2.072%
46. Cc1ccc(CCN[C@@H]2c3ccccc3C3(CCNCC3)[C@H]2O)s1  -1.865%
47. CCn1cnnc1C1CCN(C(=O)c2ccc(C(=O)OC)s2)CC1  -1.592%
48. Cn1c(C2CC2)nc2c1CCN(CC(=O)Nc1nncs1)C2  -1.4%
49. O=C(O)C(c1ccc2c(c1)OCCO2)N1CCCCCC1 (stereo not given)  -0.2284%
50. Cc1ccc(S(=O)(=O)N2C[C@H]3C[C@H](NC(=O)c4ccn(C)n4)[C@H]3C2)cc1  0.5687%
51. CC(=O)N1CCCCC1c1ncnn1-c1ccc2nc(C)sc2c1 (stereo not given)  1.056%
52. Cc1cc(C)c(Cn2cncn2)cc1CN1CC[C@H](CO)[C@@H](O)C1  2.193%
53. Cc1nc(CN2CCN(Cc3ccoc3)Cc3cccnc32)cs1.O=C(O)C(F)(F)F.O=C(O)C(F)(F)F.O=C(O)C(F)(F)F  3.214%
54. CS(=O)(=O)NCCC(=O)N1CCN(S(=O)(=O)c2ccc(Br)cc2)CC1  3.27%
55. Cc1nc2c(c(N3CCN(Cc4ccco4)CC3)n1)CCNCC2  3.397%
56. COc1cccc(C(=O)Nc2ccc(OCCC(N)=O)cc2)c1OC  3.494%
57. CC(C)N1CCC(N2CCN(C3CCC3)CC2CCO)CC1 (stereo not given)  3.855%
58. CS(=O)(=O)CCn1ccc(NCc2ccc(C#N)cc2)n1  4.656%
59. Cc1cnn(CCC(=O)NS(=O)(=O)N2CCCc3ccccc32)c1  4.859%
60. CN(C)c1ncc(CNS(=O)(=O)c2cccc3ccccc23)n1C  5.382%
61. CN(C)[C@@H]1CN(C(=O)c2ccc(C#N)cc2)[C@@H]2CCCO[C@H]12.O=C(O)C(F)(F)F  5.598%
62. CN(Cc1nccn1C)S(=O)(=O)c1cccc(C#N)c1  5.7%
63. Cn1nc(C(=O)N2CCCCC2c2nc3cc(F)ccc3[nH]2)ccc1=O (stereo not given)  6.226%
64. c1ccc(NCc2cn3c(n2)CN(Cc2ccoc2)CC3)nc1  6.648%
65. O=C(O)C(c1ccc2c(c1)OCCO2)N1CCCC1 (stereo not given)  10.75%
66. COc1ccc(OC)c(C2CCN(Cc3nc(C)n4ccccc34)C2)c1 (stereo not given)  11.21%
67. CN1CCCN(C(=O)c2ccc3c(c2)nc(N2CCOCC2)n3C)CC1  16.47%
68. CC(c1nccs1)n1cc(-c2cc(CN3CCCCC3)cs2)nn1 (stereo not given)  17.2%
69. COCCN(Cc1noc(-c2ccc(OC)cc2)n1)C1CC1  20.29%
70. CCc1nc(C)sc1C(=O)N1CCN(c2ncccc2C)CC1  34.17%
71. COc1cccc(Nc2nc(C3CCNCC3)c3ccccn23)c1.Cl  85.66%
72. Cc1nn(CC(=O)O)c(C)c1NS(=O)(=O)c1cccc2ccccc12  85.86%
73. CN1CCCN(C(=O)c2cccn2-c2ccc3c(c2)OCCO3)CC1  88.31%
74. Cc1nn(CC(=O)O)c(C)c1NS(=O)(=O)c1cc2ccccc2s1  90.4%
75. Cc1nc(CN2C(=O)CCC23CCN(c2ncccc2C)CC3)cs1  91.84%
76. Cc1nc(CC(=O)N2CCC(c3nn(C)c4ncccc34)CC2)cs1.Cl  92.52%
77. Cc1ccc(S(=O)(=O)N2CC[C@@H]3C[C@H](NC(=O)c4[nH]ncc4Br)[C@@H]32)cc1  95.45%
78. Cc1nc2ccc(S(=O)(=O)Nc3c(C)nn(CC(=O)O)c3C)cc2s1  96.05%
79. O=C(O)c1cccn1-c1ccc2c(c1)OCCO2  96.33%
80. Cc1nc(CN2CCC23CCN(Cc2ccoc2)CC3)cs1  97.06%
81. O=C(c1cccn1-c1ccc2c(c1)OCCO2)N1CCCC1  97.35%
82. Cc1ccc(S(=O)(=O)N2CC[C@@H]3C[C@H](NC(=O)c4n[nH]cc4Cl)[C@@H]32)cc1  97.43%
83. CN(C)[C@@H]1CN(C(=O)CCc2ccccc2)[C@@H]2CCCO[C@H]12.O=C(O)C(F)(F)F  98.44%
84. Cc1nc(CN2CCC23CCN(C(=O)c2ccco2)CC3)cs1  98.46%
85. CN(C)C(=O)c1cccn1-c1ccc2c(c1)OCCO2  99.12%
86. Cc1nc(CN2CCC23CCN(Cc2ccco2)CC3)cs1  101.3%
87. COc1cccc(Nc2nc(C3CCCNC3)c3ccccn23)c1.Cl (stereo not given)  104.7%
88. CCn1cnnc1C1CCN(C(=O)c2ccc(OC(C)C)nc2)CC1  106.8%
89. CCn1cnnc1C1CCN(C(=O)c2cnn(C(C)(C)C)c2)CC1  107%
90. Cn1nc(C2CCN(C(=O)c3cccs3)CC2)c2cccnc21  107.6%
91. Cc1nc(CN2C(=O)CCC23CCN(Cc2ccco2)CC3)cs1  111.9%
92. Cl.Cn1nc(C2CCN(C(=O)Cc3ccsc3)CC2)c2cccnc21  115.7%
93. Cc1nc(CN2CCC3(C2)CN(C(=O)c2ccc[nH]2)C3)cs1  122.8%
94. Cc1ccc(S(=O)(=O)N2CC[C@@H]3C[C@H](NC(=O)c4ccncc4)[C@@H]32)cc1  124.2%
95. Cc1nc(CN2CCC3(C2)CN(Cc2ccco2)C3)cs1  129%
